Test results taken from PubChem BioAssay.
Unmarked numbers belong to inactive results. No rule for the calls is given here.

Each compound was assayed against Pantothenate synthetase (Mycobacterium tuberculosis (strain ATCC 25618 / H37Rv)) (UniProt P9WIL5) (assay: Recombinant Mtb pantothenate synthetase (PanC) inhibitors, coupled enzyme, confirmatory (AID 375;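 also: 0% = full reaction with vehicle and 100% = no enzyme background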)). Conditions: coupled enzyme assay; at 10 µM, stronger effect = higher value.
Sequence of Pantothenate synthetase (Mycobacterium tuberculosis (strain ATCC 25618 / H37Rv)) (P9WIL5 whole entry, looked up): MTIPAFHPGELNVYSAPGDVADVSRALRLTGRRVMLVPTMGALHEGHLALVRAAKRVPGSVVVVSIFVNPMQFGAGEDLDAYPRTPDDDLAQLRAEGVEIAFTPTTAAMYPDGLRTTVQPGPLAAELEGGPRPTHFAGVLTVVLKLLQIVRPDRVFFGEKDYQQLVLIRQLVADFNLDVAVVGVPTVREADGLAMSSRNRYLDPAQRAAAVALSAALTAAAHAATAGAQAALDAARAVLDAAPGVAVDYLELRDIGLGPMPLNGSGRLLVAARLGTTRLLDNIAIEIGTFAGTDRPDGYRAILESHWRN
With Cc1onc(-c2ccccc2)c1C(=O)N1CCN(C(=O)c2ccco2)CC1 the inhibition was 0%.
In the case of CC1=C(C(=O)NC2CCC(C)CC2)C2(CCC(C)CC2)OC1=O (configuration not stated), the inhibition is reported as 2%.
COC(=O)C1=C(C)NC(=O)C1(NC(=O)c1cccnc1)C(F)(F)F (configuration not stated) showed an inhibition of 0%.
Work on O=C(OCC(=O)N1CCCC1)c1ccccc1OCc1ccccc1 yielded an inhibition of 0%.
With CS(=O)(=O)N(CC(=O)NCc1ccccn1)c1ccc2c(c1)OCCO2 the inhibition was 0%.
COCCn1c(C)cc(C(=O)CSc2nc3ccccc3c(=O)[nH]2)c1C gave an inhibition of 0%.
With CCN(CC)C(=O)Oc1ccccc1NC(C)=O the inhibition was 1%.
CCCCC1C(=O)N(c2ccccc2)N(c2ccccc2)C1=O gave an inhibition of 0%.
For Cc1csc2nc(CSc3nc4ccccc4o3)c(Br)n12, the inhibition was 0%.
Cc1ccc(C)n1-c1ccc(N2CCOCC2)cc1 gave an inhibition of 0%.
For O=c1oc2ccccc2n1CCc1ccccc1, the inhibition was 4%.
For COc1ccc(OC)c(NC(=O)Cc2coc3ccc(C)cc23)c1, the inhibition was 6%.
For C=CCn1c(Cc2csc(N)n2)nnc1SCC(=O)OCC, the inhibition was 1%.
Work on Cc1cccc(NC2SC(=O)N(c3ccccc3)C2=O)c1 (configuration not stated) yielded an inhibition of 0%.
O=C(c1cc2ccccc2oc1=O)N1CCSC1c1ccco1 (configuration not stated) showed an inhibition of 8%.
With CCN1C(=O)c2ccccc2S(=O)c2ccc(C(=O)NC3CC3)cc21 (configuration not stated) the inhibition was 6%.
Compound CC1CCN(C(=O)CN2C(=O)C(C)(C)Oc3ccc(C(=O)NC4CCCC4)cc32)CC1 has an inhibition of 0%.
Compound CC1CCC(NC(=O)C2(C)CCC(=O)N2Cc2cccnc2)CC1 (configuration not stated) has an inhibition of 0%.
Compound CC(C)CC(c1nnnn1C1CCCC1)N1CCN(c2ccccc2F)CC1 (configuration not stated) has an inhibition of 0%.
With CCCc1cc(C(=O)Nc2ccccc2SC)no1 the inhibition was 0%.
Cc1cccc(-n2c(Cc3cc(=O)[nH]c(=O)[nH]3)nnc2SCC(=O)NCc2ccco2)c1 was tested, and the inhibition was 4%.
Work on CCOC(=O)Nc1ccc2c(CN3C(=O)NC4(CCCC4)C3=O)cc(=O)oc2c1 yielded an inhibition of 2%.
